IDH1 R132H inh: human IDH1 R132H inhibition. O75874. IDH1-R132H enzyme, NADPH consumption, diaphorase/resazurin fluorescence. Potency, µM (doses to about 76.6 µM), usual class: inhibitors. 390,000 tested, 0.093% active; also: nearly all actives have a fitted effect of over 65% in size
Target sequence (O75874 whole entry R132H, stated change not applied): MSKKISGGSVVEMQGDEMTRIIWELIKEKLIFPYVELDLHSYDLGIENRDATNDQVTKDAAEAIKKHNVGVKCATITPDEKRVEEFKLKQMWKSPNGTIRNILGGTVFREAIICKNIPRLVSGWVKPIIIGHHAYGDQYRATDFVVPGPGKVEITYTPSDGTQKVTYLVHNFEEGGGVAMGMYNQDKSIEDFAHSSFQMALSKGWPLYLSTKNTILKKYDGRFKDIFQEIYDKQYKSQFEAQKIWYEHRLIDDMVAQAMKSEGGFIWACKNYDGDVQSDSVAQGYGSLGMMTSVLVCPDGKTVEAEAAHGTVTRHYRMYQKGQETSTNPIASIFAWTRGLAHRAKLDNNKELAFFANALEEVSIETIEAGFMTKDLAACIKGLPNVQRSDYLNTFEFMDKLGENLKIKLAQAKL
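IDH1-R132H (0.5 ug/mL) preincubated 30 min with compound, then NADPH (0.016 mM) and alpha-KG (2 mM) added; 80 min at RT, pH 7.5. Remaining NADPH coupled via diaphorase/resazurin to fluorescence (540/590 nm); concentration-response curves normalized to no-enzyme control.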
TrxR1 inh: inhibitors of rat thioredoxin reductase 1; O89049; recombinant rTrxR1, NADPH fluorescence consumption, selenite substrate; Potency, µM (series often up to 114 µM), hits mostly inhibitors; 390,000 tested, 1% active; AID 588453; also: nearly all actives have a fitted effect of over 65% in size
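Rat TrxR1 (90 nM in the dispensed reagent) was pre-reduced with 400 uM NADPH for 5 min at room temperature, then incubated with compound for 15 min. After 400 uM selenite was added, NADPH fluorescence (Ex 340/Em 450 nm) was followed for 8 min.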
Nrf2 block: blocks Nrf2 signaling | A549 ARE-Fluc reporter, luciferase luminescence, 18-24 h | Potency, µM (titrated, usually from 46 µM), actives largely listed as inhibitors | 360,000 tested, 2.1% active | AID 504444; also: nearly all actives have a fitted effect of over 60% in size
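A549 ARE_Fluc cells (5000/well, 5% FBS OPTI-MEM) pre-incubated 2 h, then treated with compounds 18-24 h at 37C/5% CO2 in concentration-response. CellTiter-Fluor viability read first; BugLite luciferase luminescence after 15 min at room temperature gives Nrf2 activity.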
Mito fusion yeast: inhibitors of mitochondrial division or activators of mitochondrial fusion; S. cerevisiae fusion-defective mutant growth rescue, CellTiterGlo 48 h; 320,000 tested, 0.23% active; AID 485298; Potency, µM (titrated, usually from 46.1 µM), usual class: activators; also: nearly all actives have a fitted effect of over 45% in size
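Luminescent cell viability in 1536-well qHTS format served as the measure of rescued growth in ts fusion-mutant S. cerevisiae cultured on non-fermentable YPEG for 48 hours at 37C.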
A549 tox: A549 cytotoxicity, counter-screen for Nrf2 inhibitors; Potency, µM (titrated, usually from 46 µM), actives largely listed as inhibitors; A549 ARE-Fluc cells, CellTiter-Fluor viability, 18-24 h; 390,000 tested, 0.16% active
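Cytotoxicity counterscreen: CellTiter-Fluor fluorescence was measured in A549 ARE_Fluc cells after 18-24 h of compound exposure in a concentration series. The subsequent BugLite luminescent read reports ARE-luciferase activity.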
TrxR1 substrate: substrates of rat thioredoxin reductase 1; purified TrxR1 substrate turnover, NADPH consumption readout; Potency, µM (highest dose often 114 µM); 390,000 tested, 0.01% active; AID 588456; also: nearly all actives have a fitted effect of over 50% in size
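Rat TrxR1, dispensed at 90 nM, was prereduced with 400 uM NADPH (final) for 5 min at ~22 deg C, then incubated with compound 15 min before 400 uM selenite. A first-read NADPH fluorescence drop versus no-compound background flagged substrates.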
Numbers stand for hits; n = inactive; u = inconclusive; x = not tested or not shown; ! = not active in a repeat; [ ] = dose if it differs, or a comment. Shown are actives, neighbours in structure and some others; about 3.1% of the full set was active somewhere. Calls follow the shape of the dose curve; as a rule, active = well fitted curve in the direction sought with a large enough effect; inconclusive = small, poorly fitted or top-dose-only effect, or another doubt; inactive = no such curve, though single readings can be large; an effect the other way counts as inactive or inconclusive.

SMILES	IDH1 R132H inh	TrxR1 inh	Nrf2 block	Mito fusion yeast	A549 tox	TrxR1 substrate
CC(=O)N(c1ccc2ccccc2c1)C1SC(=O)N(c2cccc(C)c2)C1=O (centres undefined)	x	n	u	x	n	n
CCOc1ccccc1C(=O)OCC(=O)Nc1cccc(S(=O)(=O)N2CCCC2)c1	n	n	n	x	n	n
CCc1cccc(-n2c(C)nc3c(cnn3-c3ccc(C)c(C)c3)c2=O)c1	n	n	u	x	n	n
C=CCn1c(SCC(=O)Nc2ccc(N3CCOCC3)cc2)nnc1-c1ccco1	n	n	n	n	n	n
CC1(C)CC(=O)C(C(C2=C(O)CC(C)(C)CC2=O)c2cccc(O)c2)C(=O)C1 (centres undefined)	n	n	n	n	n	n
O=C1c2ccccc2-c2onc3c(N4CCN(CCO)CC4)cc(N4CCN(C(=O)c5ccco5)CC4)c1c23	n	u	u	n	21µM	n
CCN(CCC(=O)O)c1ccc(/C=C/c2ccnc3ccccc23)cc1	x	n	x	x	x	n
O=C(c1ccc(-c2ccc(Cl)cc2)o1)N1CCN(S(=O)(=O)c2cccs2)CC1	n	n	u	n	n	n
COc1cccc(NC(=O)Nc2cccn(Cc3ccccc3)c2=O)c1	n	n	11.6µM	n	n	n
CCn1c(CNc2ccc(Cl)cc2)nnc1SCc1ccc(Cl)cc1	n	n	23µM	u	u	n
CCOCCCNC(=O)CN1C(=O)c2c(c3ccccc3n2C)C1c1ccc(OC)cc1 (centres undefined)	n	n	n	x	n	n
COc1cccc(NC(=O)CSc2ncc3c(n2)-c2ccc(Cl)cc2N(C)S3(=O)=O)c1	n	n	u	x	n	n
COc1ccc(OC)c(NC(=O)c2cccc3c2C(=O)N(C2CCCCC2)C3)c1	n	22.4µM!	u	u	n	n
CS(=O)(=O)c1nc(-c2ccc(Br)cc2)cc(-c2ccccc2)c1C#N	n	n	u	n	u	n
O=C1c2cccc(NCCNCCO)c2C(=O)c2cccc(NCCNCCO)c21	n	n	10µM	x	18µM	n
Cc1cc2nc(-c3ccc[nH]c3=O)[nH]c2cc1C	n	n	11.6µM	n	n	n
CN(CC(=O)Nc1ccc(N2CCOCC2)cc1)CC(=O)Nc1ccc(N2CCOCC2)cc1	n	n	n	n	n	n
CCOC(=O)CN(Cc1cc(OC)cc(N(C)C)c1OC)C(=O)C1CC(CO[Si](C)(C)C(C)(C)C)=CN1C(=O)OC(C)(C)C (centres undefined)	x	n	n	x	n	n
COc1cc(C(=O)O/N=C2\C=CC(=O)C(C)=C2)cc(OC)c1OC	n	2.8µM	n	n	x	n
O=C(Nc1cccc(O)c1)c1cc2nc(-c3ccc(Br)cc3)cc(C(F)(F)F)n2n1	n	n	n	x	n	n
C[C@]12c3[nH]c4cc(-c5ccco5)ccc4c3CCN1C(=O)[C@@H](CC(=O)NCC13CC4CC(CC(C4)C1)C3)C[C@@H]2C(=O)N1CCOCC1	n	n	23µM	x	u	n
O=C(COc1ccc(C(=O)c2ccc(F)cc2)cc1)Nc1cccc(S(=O)(=O)N2CCOCC2)c1	n	n[11.4 µM]	23.1µM	x	n	n[11.4 µM]
Cc1nc(C)c(C(=O)NCCC(c2ccccc2)c2ccccc2)o1	n	n	10µM	n	n	n
CCOC(=O)c1c(NC(N)=O)sc(C)c1C	n	n	n	n	n	n
CCN(CC)S(=O)(=O)c1cc(NC(=O)COC(=O)c2c(C)noc2C)ccc1C	n	n	21µM	n	u	n
SMILES	IDH1 R132H inh	TrxR1 inh	Nrf2 block	Mito fusion yeast	A549 tox	TrxR1 substrate
COc1cccc(C2c3c(ncn(-c4ccc(NC(C)=O)cc4)c3=N)Oc3ccc4ccccc4c32)c1 (centres undefined)	x	x	n	x	n	x
O=C1/C(=C/c2ccco2)Oc2c1ccc(O)c2CN1CCCCC1	n	u	n	n	n	n
Cc1ccc(NC(=O)/C=C/c2ccc(C)o2)c(C)c1	n	20µM	n	x	n	n
CC(C)c1ccc(CN(C(=O)/C=C/c2ccco2)C2CCS(=O)(=O)C2)cc1 (centres undefined)	n	14µM	n	n	n	n
Cc1cccc(N2CCN(C(=O)c3ccc(NC(=O)c4nsc5ccccc45)cc3)CC2)c1C	n	n	x	x	n	n
CC(C)(C)c1ccc(C(=O)C[n+]2cc(Br)cc(Br)c2)cc1	x	n	x	x	x	n
O=C(N[C@@H]1CCC(=O)N(CC[C@H](Sc2ccc(Br)cc2)c2ccccc2)CC1)OCc1ccccc1	n	n	u	n	n	n
Cc1ccc(S(=O)(=O)N2C[C@@H]3[C@H]4CC[C@H](C4)[C@@H]3[C@@H](C)[C@@H]2c2ccco2)cc1	n	n	u	x	n	n
COc1ccc(O)c(C2Nc3ccccc3C(=O)N2Cc2ccccc2)c1 (centres undefined)	x	x	n	x	n	x
COc1ccc(N2CC(NC(=O)COc3ccccc3F)CC2=O)cc1OC (centres undefined)	n	n	x	x	n	n
Cc1ccccc1N1C(=O)CC(Sc2nnc(-c3ccccc3)o2)C1=O (centres undefined)	n	u	n	n	n	n
COC(=O)c1ccc([C@H]2Nc3ccc(S(=O)(=O)Nc4ccc(F)cc4)cc3[C@H]3C=CC[C@H]32)cc1	n	71µM	n	x	n	n
CCOC(=O)Cc1csc(NC(=O)CSc2ncnc3c2cnn3-c2ccccc2Cl)n1	n	n	21µM	n	n	n
O=C(Nc1ccc2nc(-c3ccco3)c(-c3ccco3)nc2c1)NC1CC1	n	4.47µM	n	n	n	n
Cc1ccc(N(CC(=O)N2CCN(c3ccc(Cl)cc3)CC2)S(=O)(=O)c2c(C)noc2C)cc1	n	n	u	x	n	n
O=C(Nc1nccs1)[C@@H]1CC=C[C@@H]2CCN(Cc3ccc(Cl)c(Cl)c3)C(=O)[C@@H]21	x	n	x	x	x	n
CCn1c(CNC(=O)c2cc(OC)c(OC)c(OC)c2)cc2ccccc21	n	n	21µM	n	n	n
COc1ccc(-c2nc(CN3CCN(c4ccccc4OC)CC3)c(C)o2)cc1	n	n	18µM	n	u	n
CCN(Cc1ccccc1)C(=O)c1sc2nc3n(c(=O)c2c1C)CCCC3	n	n	23µM	x	n	n[11.4 µM]
CCOc1ccc(S(=O)(=O)n2ccc(C)n2)c2ccccc12	n	n	23µM	n	u	n
O=C(CCCCCn1c(=O)[nH]c2ccccc2c1=O)NCc1cccc(Cl)c1	n	n	x	x	n	n
CC(C)(C)c1ccc(C(=O)Nc2ccc(CC(=O)O)cc2)o1	n	n	3.7µM	n	n	n
O=C1CC(Sc2nnc(-c3ccccc3)o2)C(=O)N1c1ccccc1 (centres undefined)	n	7.1µM	n	n	n	n
Cc1ccc(-c2nc(CS(=O)(=O)CC(=O)N3CC(C)CC(C)C3)c(C)o2)cc1 (centres undefined)	n	4µM	21µM	n	n	n

Screens deposited in PubChem by National Center for Advancing Translational Sciences (NCATS).
